Compound activity as filed in PubChem BioAssay.
ELG1 genotox = induces genotoxicity in HEK293T cells with luciferase-tagged ELG1 | Potency, µM (doses to about 46 µM), inactives show at the top dose activity change, positive = activation, most hits filed as activators | 330,000 compounds, 1.3% hits | HEK293T ELG1-luciferase reporter, luminescence, 16 h; also: % of control where 0% means no effect; nearly all actives have a fitted effect of over 60% in size
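Luminescence read-out: rising ELG1-luciferase signal, reflecting elevated ELG1 protein under genetic stress, flags genotoxic compounds. Cells were treated for 16 hr at 37 °C before ONE-Glo detection.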
SMN2 splice up = enhancers of SMN2 splice variant expression; Potency, µM (titrated, usually from 46.1 µM), inactives show at the top dose activity change, positive = activation, hits mostly activators; 210,000 compounds, 2.8% hits; HEK293 SMN2-luciferase splicing reporter, luminescence, 30-36 h; AID 1458; also: % of control where 0% means no effect; nearly all actives have a fitted effect of over 55% in size
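HEK293 cells carry an SMN2 minigene-luciferase reporter in which exon 7 inclusion puts luciferase in frame. Cells were seeded at 2000 cells/well, attached for 10-12 hours, then exposed to compounds for 30-36 hours at 37C before ONE-Glo luminescence.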
Rab9 prom act = activates the Rab9 promoter; Huh7 Rab9 promoter-luciferase reporter, luminescence, 24 h; Potency, µM (highest dose often 9.22 µM), for the others: at the highest dose activation, negative = inhibition, most hits filed as activators; 320,000 compounds, 2.8% hits; also: % of control where 0% means no effect; nearly all actives have a fitted effect of over 60% in size
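Huh7 cells stably carrying Rab9 promoter–luciferase reporter, plated 1500 cells/well, compound added after 2 h and incubated 24 h at 37 °C; luciferase luminescence then read after 10 min with detection reagent.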
FLuc modulator = inhibits or activates purified firefly luciferase, miR-21 counter-screen; P08659; purified FLuc, Km substrates, luminescence inhibition; Potency, µM (top dose mostly 57.5 µM), for inactives: at the highest dose activity change, negative = inhibition, usual class: inhibitors; 360,000 compounds, 6.9% hits;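 also: plate controls were vehicle for no effect and reference inhibitor for full effect; nearly all actives have a fitted effect of over 55% in size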
Target sequence (P08659 whole entry, looked up): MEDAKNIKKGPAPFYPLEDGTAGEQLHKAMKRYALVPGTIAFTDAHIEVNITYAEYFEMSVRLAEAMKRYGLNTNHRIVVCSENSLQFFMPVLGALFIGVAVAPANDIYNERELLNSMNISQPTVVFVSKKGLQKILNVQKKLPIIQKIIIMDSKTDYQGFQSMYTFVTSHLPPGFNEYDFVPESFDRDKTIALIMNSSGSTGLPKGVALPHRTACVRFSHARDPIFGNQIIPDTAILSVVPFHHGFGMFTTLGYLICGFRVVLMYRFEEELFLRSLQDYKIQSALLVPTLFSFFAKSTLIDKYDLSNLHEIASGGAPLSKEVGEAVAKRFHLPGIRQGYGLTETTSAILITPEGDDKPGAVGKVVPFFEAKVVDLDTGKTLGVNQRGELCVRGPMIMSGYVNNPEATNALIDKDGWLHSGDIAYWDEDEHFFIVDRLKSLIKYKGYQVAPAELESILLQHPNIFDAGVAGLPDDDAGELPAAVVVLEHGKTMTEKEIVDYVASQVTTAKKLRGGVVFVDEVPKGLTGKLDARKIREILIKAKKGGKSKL
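Purified P. pyralis luciferase (10nM final) with 10uM D-luciferin and 10uM ATP (Km levels) in 50mM Tris acetate pH 7.5, 10mM Mg acetate, 0.01% Tween-20, 0.05% BSA; qHTS 6-point titration, ~60 µM downward; luminescence read.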
NPC1 promoter act = activators of NPC1 promoter; Huh7 NPC1 promoter luciferase reporter, 24 h; Potency, µM (highest dose often 9.22 µM), inactives show at the top dose activation, usual class: activators; AID 485313; 320,000 compounds, 2.4% hits; also: % of control where 0% means no effect; nearly all actives have a fitted effect of over 60% in size
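Quantitative HTS used a cell-based reporter: Huh7 cells stably bearing the NPC1 promoter upstream of luciferase were treated with compounds for 24 h, and promoter activation was read as luminescence.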
Active calls of the source: *; ? = inconclusive; . = no result shown; [ ] = another dose, or the depositor's remark. Rows were chosen to be rich in hits. Some 7.5% of all compounds tested hit in one or more screens of this group. Calls follow the shape of the dose curve; as a rule, active = well fitted curve in the direction sought with a large enough effect; inconclusive = small, poorly fitted or top-dose-only effect, or another doubt; inactive = no such curve, though single readings can be large; an effect the other way counts as inactive or inconclusive. Potency is read from the fitted curve at half-maximal effect.

SMILES	ELG1 genotox	SMN2 splice up	Rab9 prom act	FLuc modulator	NPC1 promoter act
Cc1cc(C(=O)N/N=C/c2ccco2)n[nH]1	14.4%	7.6%	22.1%	-18.5%	14.4%
Nc1c(C(=O)Nc2ccccc2Br)sc2nc(-c3cccs3)ccc12	.	-5.7%	.	.	.
O=C(Cc1ccccc1)Nc1cc2c(cc1Cl)OCCCO2	?	.	2.82µM*	16.9µM*	3.16µM*
Cc1ccc(C(=O)/C=C/Nc2ccc([N+](=O)[O-])cc2Br)cc1	?	?	0.447µM*	0.338µM*	0.447µM*
Cc1ccc(C)c(OCC(=O)N/N=C/c2ccsc2)c1	3.7%	8.5%	2.5%	-2.3%	-2.3%
CCOC(=O)C1=NNC2(c3ccc(C)cc3)C(=O)N(c3ccccc3)C(=O)C12 (stereo not given)	-1.6%	.	-3.2%	0.2%	-1.6%
CCN(CC)c1ccc(NC(=O)c2cccc(C)c2OC)c(C)c1	?	?	?	10.7µM*	1.12µM*
Cc1nn(C)c(Cl)c1/C=N/OC(=O)c1ccc(F)cc1	0.5%	9.4%	0.5%	16.9µM*	-2.1%
COc1ccc(-c2csc(Nc3cccc(C)n3)n2)cc1	4.61µM*	.	0.891µM*	2.69µM*	0.891µM*
O=C(N/N=C/c1ccc[nH]1)c1cc2ccccc2cc1O	24.6%	.	8.5%	6.75µM*	9.1%
CCN(C(=O)CSc1nccc(=O)[nH]1)c1cccc2ccccc12	3.7%	.	.	.	.
CC(=O)Nc1ccc2nc(-c3ccco3)[nH]c2c1	15.8%	?	?	16.9µM*	23.0%
COc1ccc(C(=O)Cc2ccc(F)cc2)c(OC)c1	?	?	?	16.9µM*	?
O=C(NCC1CCCO1)C(=O)NCC1CCCN1S(=O)(=O)c1ccccc1 (stereo not given)	-3.6%	.	-3.3%	-2.0%	-3.8%
O=C(NCCc1ccccc1)c1ccc(Cn2c(SCc3ccccc3F)nc3cccnc32)cc1	.	.	.	5.36µM*	.
O=C(NC(=S)Nc1nc2ccccc2s1)c1cccs1	?	2µM*	3.55µM*	1.07µM*	?
OCCCCNCc1ccc(OCc2ccc(Cl)cc2Cl)cc1	-2.5%	-8.3%	-4.5%	-5.3%	1.3%
CCN(C[C@H]1N[C@@](CC)(C(=O)OC)[C@H]2C(=O)N(Cc3ccccc3)C(=O)[C@@H]12)S(=O)(=O)c1ccc(C(C)(C)C)cc1	-1.7%	.	.	.	.
CCCCc1c(O)nc(SCCC(=O)O)[nH]c1=O	0.0%	-15.8%	-4.7%	7.0%	-6.1%
COc1ccc(-c2nc(Cn3c(SCc4cccc(Cl)c4)nc4ccncc43)c(C)o2)cc1	.	18.1%	.	-3.1%	.
CC(=O)N(C)c1nnc(-c2ccccn2)s1	?	20µM*	15.0%	?	27.5%
CCOc1ccc(/C=C\C(C)=N\O)cc1	10.3µM*	15.8µM*	2.24µM*	8.49µM*	2µM*
CC(=O)c1ccc(S(=O)(=O)Nc2ccc(-c3ccc(N4CCCCC4)nn3)cc2)cc1	.	.	.	8.49µM*	.
Cc1cc(/C=N/NC(=O)COc2cccc3cccnc23)c(C)n1-c1ccc(O)cc1	4.6%	?	29.5%	3.38µM*	20.4%
CN1CCSc2ccc(C(=O)Nc3ccc(Cl)cc3)cc21	?	.	3.55µM*	?	2.82µM*
SMILES	ELG1 genotox	SMN2 splice up	Rab9 prom act	FLuc modulator	NPC1 promoter act
CC1=NN(c2ccccc2)C(=O)/C1=C\c1ccc(Br)s1	?	-0.3%[1.84 µM]	-4.0%	9.53µM*	1.7%
CCOc1ccc2[nH]c(=O)c(CN(Cc3cccnc3)C(=O)Nc3ccccc3OC)cc2c1	1.5%	?	-4.1%	16.9µM*	-0.7%
O=C(Nc1ccc2c(c1)CCC2)c1ccccc1F	?	4.47µM*	0.708µM*	3.01µM*	0.891µM*
CCSc1ccccc1C(=O)Nc1nncs1	2.6%	12.5%	5.5%	17.1%	6.7%
O=C(Cc1nc2ccccc2[nH]1)c1ccc(Br)cc1	8.9%	?	?	21.3µM*	28.8%
CC(C)c1ccc(C2=CC(c3ccc(C(C)C)cc3)n3nnnc3N2)cc1 (stereo not given)	.	.	.	2.69µM*	.
COc1ccc(-c2cc(-c3ccc(C)cc3)n[nH]2)c(O)c1	?	.	1.26µM*	4.78µM*	1.26µM*
O=[N+]([O-])c1ccc2nc(C(O)C(O)c3nc4ccc([N+](=O)[O-])cc4[nH]3)[nH]c2c1 (stereo not given)	0.1%	.	-3.2%	-8.7%	2.0%
O=C(CSc1nc2ccccc2s1)CSc1nc2ccccc2s1	1.6%	19.0%	-3.9%	-2.1%	6.3%
O=C(/C=C/c1cccc([N+](=O)[O-])c1)Nc1cc(C(=O)O)cc(C(=O)O)c1	-9.0%	-45.3%	1.6%	-17.9%	-9.5%
Cc1ccc(NC(=O)c2sc3nc4n(c(=O)c3c2C)CCCCC4)c(Br)c1	.	.	.	2.8%	.
COc1ccc(CCNC(=O)c2cccc(S(=O)(=O)N3CCOCC3)c2)cc1OC	-2.4%	.	-0.4%	8.6%	-0.5%
COc1ccccc1C(=O)NNC(=O)c1ccccc1F	?	25.1µM*	29.1%	15.1µM*	?
O=S1(=O)N=C(Nc2nncs2)c2ccccc21	-1.1%	-11.5%	-1.5%	19µM*	-2.2%
COc1cc(/C=C(/C#N)c2nc(-c3cc4ccccc4oc3=O)cs2)cc([N+](=O)[O-])c1O	-0.7%	.	-1.0%	12µM*	-2.2%
O=C(c1cnn(-c2ccccc2)c1)c1cc(F)ccc1O	?	.	?	13.5µM*	?
CC(=O)c1sc(Nc2ccc(C)cc2)nc1C	3.0%	-48.4%	4.6%	4.2%	-0.1%
O=C(NCCc1cccc(Cl)c1)c1ccc(OC2CCN(Cc3ccccn3)CC2)cc1	?	.	4.7%	19µM*	?
Cc1cc(OC(C)C(=O)NC(Cc2c[nH]c3ccc(O)cc23)C(=O)O)c2c(C)c(C)c(=O)oc2c1 (stereo not given)	4.1%	.	-5.1%	4.4%	-0.3%
COCCn1c(SC(C)C(=O)Nc2ccc(N3CCOCC3)cc2)nnc1-c1ccncc1 (stereo not given)	5.4%	.	1.3%	-4.7%	1.5%
CCC(C)OC(=O)c1[nH]c2c(c1C)C(=O)CC(c1ccc(N(C)C)cc1)C2 (stereo not given)	?	24.3%	3.16µM*	10.7µM*	?
CC(C)(C)C(=O)NC(=S)Nc1sc2c(c1C(N)=O)CCC2	28.4%	10µM*	?	4.78µM*	?
CCC(CC)c1nnc(NC(=O)c2cc(-c3ccccc3)nc3ccccc23)s1	-6.4%	.	-1.5%	1.9%	0.0%
O=C(Nc1ccccn1)c1ccc2nc(-c3ccccc3)c(-c3ccccc3)nc2c1	-14.2%	?	-4.8%	-9.6%	-6.5%
CCC(=O)Nc1cccc(NC(=S)NC(=O)c2ccccc2C)c1	-0.1%	18.3%	?	15.1µM*	?
SMILES	ELG1 genotox	SMN2 splice up	Rab9 prom act	FLuc modulator	NPC1 promoter act
Cc1cccc(N2CCN(C(=O)c3ccc4c(c3)NC(=O)C(CSCc3cccc(F)c3)N4)CC2C)c1 (stereo not given)	-0.5%	.	-13.3%	0.4%	-1.4%
N/C(=N\OC(=O)CCCc1ccccc1)c1ccccn1	2.0%	25.6%	-0.5%	2.13µM*	5.5%
O=C(Nc1ccc2c(c1)CCC2)c1ccccc1	2.59µM*	2µM*	0.501µM*	1.07µM*	1.26µM*
CC(C)C(NC(=O)c1ccc(C(C)(C)C)cc1)C(=O)OCC(=O)NC(=O)Cc1ccccc1 (stereo not given)	0.3%	17.4%	-4.0%	21.3µM*	1.4%
Cc1nc2c(-c3ccc(Cl)cc3)cnn2c(N)c1-c1ccc(F)cc1	6.51µM*	.	?	1.69µM*	14.6%
CC(=O)c1cccc(NC(=O)COC(=O)COc2ccc(Cl)cc2)c1	-13.7%	-15.1%	0.0%	-10.6%	-0.3%
